{"source": "the supplement of paper PMC4894684", "note": "Where a name gives a salt, the structure may show the parent alone. ± gives the standard deviation of the averaged measurements."}
{"tested_on": "Toxoplasma gondii RH (in HFF)", "experiment": "parasite growth relative to the screen mean (all compounds = 100%); higher = less inhibition of parasite growth", "conditions": "5 µM; 72 h; oxygen 21 %", "outline": "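Library compounds, held as 10 mM DMSO stocks, were pinned to 5 µM final onto confluent human foreskin fibroblasts in 96-well plates. The cells were infected within 2 h with RH β-Gal–GFP Toxoplasma (MOI 1:5), grown 72 h at 21% O2, and assayed for parasite number by CPRG β-Gal using in-plate standard curves. Growth is reported relative to the screen mean, in which all compounds = 100%, averaged over two screens, and CellTiter-Blue checked uninfected host-cell viability.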", "units": {"parasite growth": "%"}}
{"smiles": "Oc1cc2c(c(Cl)c1O)CCNCC2c1ccccc1", "note": "(stereo not drawn)", "parasite growth": "103 ± 32"}
{"smiles": "COP(=O)(OC)OC(c1ccc(Cl)cc1)P(=O)(OC)OC", "note": "(stereo not drawn)", "parasite growth": "79.4 ± 28"}
{"smiles": "COc1ccc2cc([C@H](C)C(=O)O)ccc2c1", "note": "[Naproxen sodium]", "parasite growth": "89.9 ± 13"}
{"smiles": "CN(C)CCCC1(c2ccc(F)cc2)OCc2cc(C#N)ccc21", "note": "(stereo not drawn) [Citalopram hydrobromide]", "parasite growth": "122 ± 3.6"}
{"smiles": "O=C1NN(C(=O)Nc2ccc(Br)cc2)[C@@H](c2ccccc2)[C@@H]1c1ccccc1", "parasite growth": "124.5 ± 1.1"}
{"smiles": "CC[N+](CC)(CC)CC(=O)Nc1c(C)cccc1C", "note": "[QX 314 bromide]", "parasite growth": "63.6 ± 9.3"}
{"smiles": "O=c1[nH]ccc2c(S(=O)(=O)N3CCCNCC3)cccc12", "note": "[HA 1100 hydrochloride]", "parasite growth": "122 ± 10"}
{"smiles": "CC(C)(Sc1ccc(CCN(CCCCC2CCCCC2)C(=O)NC2CCCCC2)cc1)C(=O)O", "parasite growth": "87.9 ± 17"}
{"smiles": "O=C(O)Cc1ccc(OCCNC[C@H](O)c2ccccc2)cc1", "note": "[ZD 2079 hydrochloride]", "parasite growth": "119 ± 12"}
{"smiles": "CN1CCC(=C2c3ccccc3C=Cc3ccccc32)CC1", "note": "[Cyproheptadine hydrochloride]", "parasite growth": "12.1 ± 16"}
{"smiles": "COc1ccc(NC(=O)c2cc(OCCCN(C)C)nn2Cc2ccccc2)cc1", "note": "[CFM 1571 hydrochloride]", "parasite growth": "106 ± 4.8"}
{"smiles": "Oc1nc(-c2ccc(C(F)(F)F)cc2)nc2c1CSCC2", "parasite growth": "136 ± 21"}
{"smiles": "C[C@H](NC(=O)/C(C#N)=C/c1ccc(O)c(O)c1)c1ccccc1", "note": "[Tyrphostin B44, (+) enantiomer]", "parasite growth": "154 ± 41"}
{"smiles": "O=[N+]([O-])c1cc2nc(O)c(O)nc2cc1[N+](=O)[O-]", "parasite growth": "91.7 ± 27"}
{"smiles": "Cc1[nH]c(/C=C2\\C(=O)Nc3ccc(S(=O)(=O)Cc4c(Cl)cccc4Cl)cc32)c(C)c1C(=O)N1CCC[C@@H]1CN1CCCC1", "parasite growth": "< 0"}
{"smiles": "Cc1ccc(S(=O)(=O)/C=C/C#N)cc1", "parasite growth": "135 ± 27"}
{"smiles": "CCC(=O)NC1Cc2ccccc2C(c2ccccc2)C1", "note": "(stereo not drawn)", "parasite growth": "73.8 ± 18"}
{"smiles": "COc1ccc(S(=O)(=O)N2c3ccc(Cl)cc3[C@](O)(c3ccccc3Cl)[C@@H]2C(=O)N2CCC[C@H]2C(N)=O)cc1OC", "parasite growth": "144 ± 26"}
{"smiles": "Cc1nnc(-c2ccc3occ(-c4ccc([S+](C)[O-])cc4)c3c2)o1", "note": "(stereo not drawn)", "parasite growth": "83.7 ± 4.5"}
{"smiles": "CC[C@@H]1C(=O)OC[C@@H]1Cc1cncn1C", "note": "[Pilocarpine hydrochloride]", "parasite growth": "76.5 ± 19"}
{"smiles": "Cc1cc(C)cc(C(=O)N(C)[C@H](Cc2ccc(-c3ccccc3)cc2)C(=O)N[C@@H](Cc2c[nH]c3ccccc23)C(=O)O)c1", "parasite growth": "146 ± 20"}
{"smiles": "CCC(=O)O[C@]1(C(=O)SCF)[C@H](C)C[C@H]2[C@@H]3C[C@H](F)C4=CC(=O)C=C[C@]4(C)[C@@]3(F)[C@@H](O)C[C@@]21C", "note": "[Fluticasone propionate]", "parasite growth": "59.2 ± 34"}
{"smiles": "CCOC(=O)c1cnc2c(cnn2CC)c1NN=C(C)C", "note": "[Etazolate hydrochloride]", "parasite growth": "127 ± 21"}
{"smiles": "CN(C)c1nc(N)c(C(=O)Nc2cccnc2)nc1Cl", "note": "[ACDPP hydrochloride]", "parasite growth": "88.7 ± 3"}
{"smiles": "O=c1cc(N2CCOCC2)oc2c1ccc1ccccc12", "parasite growth": "89.2 ± 2.4"}
{"smiles": "Cc1nc2c(O)cccc2c(=O)[nH]1", "parasite growth": "122 ± 24"}
{"smiles": "CN(C)C(=O)C(CCN1CCC(O)(c2ccc(Cl)cc2)CC1)(c1ccccc1)c1ccccc1", "note": "[Loperamide hydrochloride]", "parasite growth": "20.6 ± 19"}
{"smiles": "NC(=O)N1C(=O)/C(=C(\\O)c2cccs2)c2cc(Cl)ccc21", "note": "[Tenidap]", "parasite growth": "134 ± 18"}
{"smiles": "CO[C@@H]1[C@H](O)[C@@H](CO)O[C@H]1n1cnc2c(NC3CCCCC3)ncnc21", "parasite growth": "103 ± 24"}
{"smiles": "O=C1c2ccccc2C(Cc2ccnc(F)c2)(Cc2ccnc(F)c2)c2ccccc21", "parasite growth": "102 ± 14"}
{"smiles": "COC(=O)[C@@H]1[C@H]2C[C@H]3c4[nH]c5ccccc5c4CCN3C[C@@H]2CC[C@@H]1O", "note": "[Yohimbine hydrochloride]", "parasite growth": "184 ± 33"}
{"smiles": "O=C(OCCN1CCCCC1)c1c[nH]c2ccccc12", "parasite growth": "113 ± 7.7"}
{"smiles": "CC(Cc1ccc(O)c(O)c1)(NN)C(=O)O", "note": "[(S)-(-)-Carbidopa]", "parasite growth": "147 ± 34"}
{"smiles": "Nc1nc(NCCc2ccc(O)cc2)nc2nc(-c3ccco3)nn12", "parasite growth": "11.2 ± 10"}
{"smiles": "Cn1cc(/C=C2\\C(=O)Nc3cccnc32)c2ccccc21", "parasite growth": "131 ± 5.3"}
{"smiles": "CC(C)(C)c1ccc(/C=C/C(=O)Nc2ccc3c(c2)OCCO3)cc1", "parasite growth": "133.4 ± 1"}
{"smiles": "C1COC(NC(C2CC2)C2CC2)=N1", "note": "[Rilmenidine hemifumarate]", "parasite growth": "125 ± 13"}
{"smiles": "CC(C)NC[C@H](O)COc1ccc(CC(N)=O)cc1", "note": "[S-(-)-Atenolol]", "parasite growth": "149 ± 12"}
